Measured values reported in PubChem BioAssay AID1259399 (Fisher Drug Discovery Resource Center, 2018).
About 240 (0.15%) of roughly 160,000 compounds were called active. Shown is part of a subset that was picked to be rich in actives. Values without a mark were called inactive. No stated cut-off is given here; in the data, active means inhibition above about 40%; inactive means the rest.

The molecules below were run against Cyclic GMP-AMP synthase (Mus musculus) (UniProt Q8C6L5) (assay: inhibition of Mus musculus cGAS, primary biochemical chemiluminescence screen (AID 1259399;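 further: 0% = negative control wells and 100% = reference inhibitor with no enzyme activity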)). Details: recombinant cGAS, Kinase-Glo ATP depletion luminescence; at 12.5 µM; active compounds read high.
Chain of Cyclic GMP-AMP synthase (Mus musculus) (Q8C6L5 whole entry, looked up): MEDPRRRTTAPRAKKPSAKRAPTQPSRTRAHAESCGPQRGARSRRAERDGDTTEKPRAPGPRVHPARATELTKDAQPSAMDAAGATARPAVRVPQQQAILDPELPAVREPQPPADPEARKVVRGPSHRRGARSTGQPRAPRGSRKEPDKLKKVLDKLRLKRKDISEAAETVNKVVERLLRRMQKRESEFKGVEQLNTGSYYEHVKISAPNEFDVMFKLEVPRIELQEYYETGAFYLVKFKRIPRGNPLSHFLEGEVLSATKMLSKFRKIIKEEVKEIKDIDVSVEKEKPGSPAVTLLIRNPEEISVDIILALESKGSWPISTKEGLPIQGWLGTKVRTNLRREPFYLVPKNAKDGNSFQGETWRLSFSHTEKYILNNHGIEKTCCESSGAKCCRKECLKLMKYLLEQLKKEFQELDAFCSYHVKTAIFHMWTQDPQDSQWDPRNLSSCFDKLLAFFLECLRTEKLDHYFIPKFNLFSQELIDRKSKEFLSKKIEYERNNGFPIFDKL

Row | Structure (SMILES) | inhibition
1 | CCCc1nnc2sc(CCc3c(C)n[nH]c3C)nn12 | -9.34%
2 | Brc1ccc(N=c2oc3ccccc3cc2-c2nc3ccccc3[nH]2)cc1 | -0.816%
3 | O=c1c(O)c(Br)ccc2c(Br)c(O)c(O)c(O)c12 | 71.1% (active)
4 | COc1ccc(C23CC4CC(CC(C(=O)NC5CC5)(C4)C2)C3)cc1 | -7.85%
5 | COc1cc(/C=C2/C(=O)N(c3ccc(Cl)c(Cl)c3)N=C2C)ccc1O | 27.3%
6 | COc1ccc(/C=C/C(=O)N2CCC3(CC2)CC3C(=O)N2CCN(c3ccccn3)CC2)cc1OC (stereo not given) | -22.2%
7 | C=C(C)CN(CC)C(=O)c1ccc(-c2ccc(OC)c(OC)c2OC)s1 | -8.29%
8 | C/C(=N/OC(=O)C1CC1(c1ccccc1)c1ccccc1)c1ccccc1 (stereo not given) | -5.77%
9 | CCCN1CCN(S(=O)(=O)c2[nH]ncc2C(=O)OCC)CC1 | -10.5%
10 | Cc1ccccc1Cc1nc2c(c(=O)[nH]1)CN(C(=O)Cc1ccc(F)cc1)CC2 | -2.79%
11 | O=C(NNc1nc2c(Cl)cccc2s1)c1cc(=O)c2ccccc2o1 | 4.02%
12 | CCOC(=O)C1(Cc2ccc(OC)cc2)CCN(C(=O)C2CCCC2)CC1 | -2.47%
13 | Cc1ccc(C)c(CN2CCN(c3nc4c(c(=O)[nH]c(=O)n4C)n3CCC(C)C)CC2)c1 | -1.17%
14 | Cc1nc(N2CCOCC2)ncc1-c1cc(=O)[nH]c(N2CCc3ccccc3C2)n1 | -6.34%
15 | COc1ccc(CC(=O)NNC(=O)c2cccn(Cc3ccc(F)cc3)c2=O)cc1 | -6.25%
16 | N#CC1C(=N)Oc2c(c(=O)oc3ccccc23)C12C(=O)Nc1ccc(Br)cc12 (stereo not given) | -4.42%
17 | COCCN1C(=O)C(c2c(C(C)C)[nH]n(-c3ccc(Cl)c(Cl)c3)c2=O)=C([n+]2ccccc2)C1=O | -8.94%
18 | COc1cc2c(cc1OC)C(CNC(=O)NC(C)(C)C)N(Cc1ccc(F)cc1)CC2 (stereo not given) | -7.88%
19 | O=C(N1CC[C@@H](O)C1)C1(c2cccc(Br)c2)CC1 | -0.654%
20 | N#CC1C(=N)SC(=N)C(C#N)C1c1cccc(O)c1 (stereo not given) | 57.5% (active)
21 | Cc1cc(C)n(-c2ccc(N3CCN(S(=O)(=O)c4ccc(C)c(C)c4)CC3)nn2)n1 | -8.08%
22 | Fc1ccc(CN2CCCn3cccc3C2c2ccoc2)cc1Cl (stereo not given) | 0.16%
23 | CCOc1ccc(C2c3[nH]c4ccccc4c3CCN2C(=O)CSC)cc1 (stereo not given) | -3.44%
24 | COCCCN1COc2ccc3c(=O)c(Oc4ccc(OC)cc4)coc3c2C1 | -1.41%
25 | COc1ccccc1C1=NOC(CN(Cc2ccccc2Cl)C(=O)C2CCC2)C1 (stereo not given) | -4.91%
